Source: PubChem BioAssay AID449741 (Southern Research Specialized Biocontainment Screening …, 2010)
Unmarked numbers belong to inactive results.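 How the source made its calls: active means inhibition above 30% at one or more tested concentrations in the dose response; inactive means inhibition below 30% at every tested concentration.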

Test: PhoP-driven GFP expression inhibition, Typhimurium – GFP fluorescence, round 4, synthesized compounds, late-stage follow-up (AID 449741)
Conditions: S. Typhimurium PhoP-regulated promoter-GFP fluorescence, 4 h; series mostly up to 150 µM; inhibition: at the top concentration

SMILES | inhibition [%]
S=C(NCc1ccc(Cl)cc1)NC1CCCCC1 | 13.3
CN1CCN(C(=S)NCc2ccc(Cl)cc2)CC1 | -1.03
S=C(NCc1ccccc1)NCc1ccc(Cl)cc1 | -20.5
Cc1ccccc1NC(=O)N1CCCN(Cc2ccccc2F)C1 | -9.77
COc1cccc(CNC(=S)Nc2ccncc2)c1 | -30.7
S=C(NCc1ccc(Cl)cc1)Nc1ccncn1 | 29.9
FC(F)(F)c1ccc(NC(=S)NCc2ccc(Cl)cc2)cc1 | -9.89
O=C(NC1CCCCC1)N1CCCN(Cc2ccccc2F)C1 | -4.34
S=C(NCc1ccc(Cl)cc1)Nc1ccccc1Br | 15.6
O=C(Nc1ccc(Cl)cc1)N1CCCN(Cc2cccc(Br)c2)C1 | -26.9
S=C(NCc1ccc(Cl)cc1)NC1CCOCC1 | -13.7
O=C(Nc1ccc(Cl)cc1)N1CCCN(Cc2cccc(F)c2)C1 | -5.94
S=C(NCc1ccc(Cl)cc1)NN1CCOCC1 | 28.7
O=C(Nc1ccc(Cl)cc1)N1CCN(Cc2ccccc2F)C1 | -1.2
FC(F)(F)c1ccccc1NC(=S)NCc1ccc(Cl)cc1 | -11.8
S=C(NCc1ccc(Cl)cc1)Nc1ccccc1I | 18.9
S=C(NCc1ccc(Cl)cc1)Nc1ccccn1 | 24.6
S=C(NCc1ccc(Cl)cc1)Nc1ccc(I)cc1 | 21
N#Cc1ccc(CN2CCCN(C(=O)Nc3ccc(Cl)cc3)C2)cc1 | -21.8
S=C(NCc1ccc(Cl)cc1)Nc1cccc(Br)c1 | -24.5
